Laboratory results: PubChem BioAssay (NCATS)
Values without a mark were called inactive.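 The calls were made as follows: active = calcium activation more than 3 SD above the typical response in the agonist read; inactive = the rest.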

These molecules were tested against Thyrotropin-releasing hormone receptor (Homo sapiens) (UniProt P34981) (assay: qHTS for Small Molecule Agonists and Allosteric Enhancers of Human TRH Receptor: Validation Screen for Agonists (AID 493127;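 also: intracellular calcium rise by fluo-8 fluorescence before TRH EC20 addition; 0% is about no effect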)). Conditions: TRH receptor agonist cell assay; at 2 µM; active compounds read high.
Source text: NIH Chemical Genomics Center [NCGC]
NIH Molecular Libraries Probe Centers Network [MLPCN]
Assay Submitter (PI): Marvin Gershengorn
This project aims to identify small drug-like molecules that activate (agonists) the thyrotropin releasing hormone (TRH) receptor (TRHR) or enhance its TRH-stimulated activity (allosteric enhancers). TRHR, a drug-accessible cell surface receptor expressed in specific brain regions, and its ligand TRH have been implicated in several central nervous system disorders, including depression and anxiety. Small molecule TRHR agonists or allosteric enhancers that are metabolically stable and able to cross the blood-brain barrier might serve as probes to elucidate the roles of brain TRH receptors in animal models, and might be valuable as lead compounds for the development of drugs to treat patients with central nervous system disorders.
Upon TRHR-Gq activation in TRHR cells, intracellular calcium is released from stores in the endoplasmic reticulum. […] This validation screen measures compound-induced activation of calcium release.
For the HTS assay freshly prepared cells are plated at a density of 2000/well in 3 ul of complete DMEM medium containing 10% serum in 1536-well plates and cultured over night at 37 C in a humidified incubator with 5% CO2. The next day, 2 ul of a no wash calcium dye (ABD Bioquest) was added to the cells and plates were incubated at room temperature for 1 hour. For the assay, assay plates were loaded into the FDSS kinetic plate reader. A 10 cycle (1 second/cycle) baseline measurement is taken and then the FDSS online 1536 pintool delivers 23 nl of compound library (as well as TRH controls) to the plate. The plate is measured for kinetically at 1 cycle/sec for 180 seconds and is considered to be the agonist portion of the assay (eg, compounds which activate a positive calcium response during this portion are flagged as potential agonists). Following the 180 second read, 1 ul of either an EC20 (positive modulation assay) is delivered by an onboard pipette head. Measurements are taken kinetically for an additional 180 seconds.
TRHR FDSS Screening Protocol
1. Reagent, 3 uL 2000 cells/well 1536 TC treated Black plate in media containing 10% FCS
2. Time, 18 hours, 33.5C 5% CO2 (cells grown at 37C)
3. Reagent, 2 uL ABD fluo-8 Ca dye
4. Time, 30 min-1.5hrs hours, Room temp (6 plates/batch)
5. Detector, EX 480/EM 530C, FDSS 10 cycles baseline (1sec/cycle)
6. Compound, 23 nL of stock solution from library
7. Detector, EX 480/EM 530C, FDSS 230 cycles (1sec/cycle) Agonist mode
8. Compound, 1 ul EC20 of TRH made up in HEPES HBSS, 10 nM final
9. Detector, EX 480/EM 530C, FDSS 100 cycles (1sec/cycle) Potentiator mode

Sequence of Thyrotropin-releasing hormone receptor (Homo sapiens) (P34981 whole entry, looked up): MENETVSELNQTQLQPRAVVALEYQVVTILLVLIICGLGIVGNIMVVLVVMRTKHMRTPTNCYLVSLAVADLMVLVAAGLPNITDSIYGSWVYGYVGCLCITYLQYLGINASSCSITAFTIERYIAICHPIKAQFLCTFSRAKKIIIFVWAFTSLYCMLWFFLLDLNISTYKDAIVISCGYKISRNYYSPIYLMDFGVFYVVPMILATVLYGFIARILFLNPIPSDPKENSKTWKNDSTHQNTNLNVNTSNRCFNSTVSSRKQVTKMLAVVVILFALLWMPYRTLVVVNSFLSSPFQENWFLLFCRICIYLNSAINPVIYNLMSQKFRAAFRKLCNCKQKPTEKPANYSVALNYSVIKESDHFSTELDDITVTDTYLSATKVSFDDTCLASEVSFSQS

Compared with Cc1nc2n(c(=O)c1CCN1CCC(c3noc4cc(F)ccc34)CC1)CCCC2, CC1(C)C(=O)N(CCN2CCC(C(=O)c3ccc(F)cc3)CC2)c2ccccc21 is higher in activation: 0.938% for the first, 3.12% for the second.

First: NC(=NCc1ccccc1)NC(=O)c1nc(Cl)c(N)nc1N
Second: Nc1nc(OCc2ccccc2)c2[nH]cnc2n1
The activation of the first is higher: 0.438% for the first, -2.94% for the second.

Going from O=C1c2ccccc2-c2n[nH]c3cccc1c23 to O=Nc1c(-c2c(O)[nH]c3cc(Br)ccc23)[nH]c2ccccc12, the activation falls from 0.75% to -8.62%.

Going from O=C(NCC1CCCCN1)c1cc(OCC(F)(F)F)ccc1OCC(F)(F)F (stereo not given) to Cc1c(OCC(F)(F)F)ccnc1CS(=O)c1nc2ccccc2[nH]1 (stereo not given), the activation rises from -4.44% to 4.38%.

Compared with O=c1c(O)c(-c2cc(O)c(O)c(O)c2)oc2cc(O)cc(O)c12, O=c1c(O)c(-c2ccc(O)cc2O)oc2cc(O)cc(O)c12 is lower in activation: 1.38% for the first, 0.938% for the second.

Compared with O=c1ccc2ccc(O)c(O)c2o1, O=C(CCc1ccc(O)cc1)c1c(O)cc(O)cc1O is higher in activation: -0.188% for the first, 1.75% for the second.

First: CCN(CC)C(=S)SSC(=S)N(CC)CC
Second: CC(C)c1ccc2c(c1)c(SC(C)(C)C)c(CC(C)(C)C(=O)O)n2Cc1ccc(Cl)cc1
The activation of the first is higher: 4% for the first, 1.38% for the second.

Going from O=C1NC(=O)C(c2ccccc2[N+](=O)[O-])=C1Nc1ccc(O)c(Cl)c1 to CC1(C)NC(=O)N(c2ccc([N+](=O)[O-])c(C(F)(F)F)c2)C1=O, the activation falls from 1.69% to -3.25%.

Going from CC(=O)O[C@H]1C(=O)[C@@]2(C)C([C@H](OC(=O)c3ccccc3)[C@]3(O)C[C@H](OC(=O)[C@H](O)[C@@H](NC(=O)c4ccccc4)c4ccccc4)C(C)=C1C3(C)C)[C@]1(OC(C)=O)CO[C@@H]1C[C@@H]2O (stereo not given in full) to OC(CN1CCN(c2cccc(Cl)c2)CC1)C(c1ccccc1)c1ccccc1 (stereo not given), the activation rises from 0.562% to 2.44%.

Going from O=C1c2c(O)cc(O)cc2OC(c2ccc(O)c(O)c2)C1O (stereo not given) to Cc1cc(O)c2c(c1)C(=O)c1cc(O)cc(O)c1C2=O, the activation rises from 0% to 10.2%.

Compared with NCCCCNCCCN, CN(C)CCCC1(c2ccc(F)cc2)OCc2cc(C#N)ccc21 (stereo not given) is higher in activation: -0.0625% for the first, 3.31% for the second.

Compared with Cc1cccc(C#Cc2ccccc2)n1, O=c1cc(N2CCOCC2)oc2c(-c3ccccc3)cccc12 is higher in activation: -5.31% for the first, -3.19% for the second.

First: C[C@@H](N)C1CCC(C(=O)Nc2ccncc2)CC1 (stereo not given in full)
Second: COc1ccccc1N1CCN(CCN(C(=O)C2CCCCC2)c2ccccn2)CC1
The activation of the first is higher: 1.06% for the first, -4.06% for the second.

Going from O=C(O)c1cccnc1Nc1cccc(C(F)(F)F)c1 to Oc1ccc(-c2nc(-c3ccc(F)cc3)c(-c3ccncc3)[nH]2)cc1, the activation falls from 1.5% to -3.81%.

First: COc1cc2nc(N3CCN(C(=O)C4CCCO4)CC3)nc(N)c2cc1OC (stereo not given)
Second: CNC[C@H](O)c1ccc(O)c(O)c1
The activation of the first is lower: 0.562% for the first, 0.875% for the second.
